Screening results: PubChem, National Center for Advancing Translational Sciences (NCATS)
Gal4-VP16 FLuc = VP16 counterscreen qHTS for inhibitors of ROR gamma transcriptional activity. Drosophila S2 Gal4-VP16 UAS-luciferase, luminescence, 20 h. Potency, µM (series often up to 53.6 µM), actives largely listed as inhibitors. 310,000 tested, 3.5% active. AID 2546, 2010;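 further: Gal4-VP16 expression switched on by copper sulfate through the metallothionein promoter; nearly all actives have a fitted effect of over 50% in size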
ELG1 DNA repair = qHTS screen for small molecules that inhibit ELG1-dependent DNA repair in human embryonic kidney (HEK293T) cells expressing luciferase-tagged ELG1. HEK293T ELG1-luciferase reporter, luminescence, 16 h; DNA damage induced by 5-fluorouridine. Potency, µM (titrated, usually from 46.1 µM), hits mostly inhibitors. 330,000 tested, 2.3% active; further: nearly all actives have a fitted effect of over 55% in size
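Luminescence from the luciferase reporter, measured 30 min after ONE-Glo reagent at room temperature, was the read-out. Beforehand, 2,000 cells per well were exposed for 16 hr at 37 °C to 5-fluorouridine together with compound or vehicle.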
RORg inh = qHTS for inhibitors of ROR gamma transcriptional activity | Drosophila S2 Gal4-RORgamma UAS-luciferase reporter, 20 h | Potency, µM (highest dose often 53.6 µM), usual class: inhibitors | Nuclear receptor ROR-gamma (Mus musculus), P51450 | AID 2551, 2010 | 310,000 tested, 5.4% active; further: nearly all actives have a fitted effect of over 60% in size
Target sequence (P51450 whole entry, looked up, the tested form may be a part): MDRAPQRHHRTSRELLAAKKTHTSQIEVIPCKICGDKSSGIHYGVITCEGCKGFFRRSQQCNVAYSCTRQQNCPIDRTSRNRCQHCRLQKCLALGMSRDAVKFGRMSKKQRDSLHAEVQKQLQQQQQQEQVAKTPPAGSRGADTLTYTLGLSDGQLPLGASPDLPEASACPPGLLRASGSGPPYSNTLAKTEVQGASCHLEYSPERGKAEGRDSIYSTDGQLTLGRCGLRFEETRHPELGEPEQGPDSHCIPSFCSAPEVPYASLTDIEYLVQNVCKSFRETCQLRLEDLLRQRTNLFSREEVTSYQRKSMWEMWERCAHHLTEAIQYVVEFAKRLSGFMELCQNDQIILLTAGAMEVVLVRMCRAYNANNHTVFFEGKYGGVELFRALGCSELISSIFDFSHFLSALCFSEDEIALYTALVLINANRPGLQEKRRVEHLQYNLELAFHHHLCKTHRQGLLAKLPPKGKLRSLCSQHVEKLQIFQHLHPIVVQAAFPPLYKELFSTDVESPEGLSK
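Using a luciferase readout, inhibitors were identified by reduced reporter activity in Drosophila cells coexpressing a copper-inducible Gal4–ROR gamma fusion and UAS-driven Photinus luciferase, incubated 20 hr after 700 uM copper sulfate.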
Giardia kill = Small Molecules that selectively kill Giardia lamblia: qHTS; 340,000 tested, 0.15% active; activity change, % at 7.66 µM, hits read low; Giardia lamblia trophozoite viability; in the data active means activity change below about -80%; inconclusive means between about -30% and that limit;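 further: parasites exposed to compound for two days anaerobically before the ATP read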
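Giardia trophozoites, 100 cells per well, were exposed to compounds for 48 hrs at 37 deg C under anaerobic conditions; viability was then read as ATP content by bioluminescence after 15-30 min at room temperature.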
BRCA1 expr act = qHTS Assay to Identify Small Molecule Activators of BRCA1 Expression | MCF7-BRCA1-FFLuc reporter, luminescence, 48 h; response scale: scaled: vehicle 0%, 10 µM genistein 100% | Potency, µM (titrated, usually from 46.1 µM), hits mostly activators | 380,000 tested, 1.1% active | AID 624202, 2012; further: nearly all actives have a fitted effect of over 80% in size
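MCF7-BRCA1-FFLuc, 2000 cells/well; 2 h attach, 37 °C/5% CO2; compound 48 h; luciferase substrate 15 min; luminescence end-point. Norm. to genistein 10 microM max activation and DMSO; concentration-response curves fitted.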
p53 reactivation = qHTS assay for re-activators of p53 using a Luc reporter; H1299 p53-A138V BP100-luciferase reporter, luminescence, 24 h; Potency, µM (titrated, usually from 92.2 µM), most hits filed as activators; 320,000 tested, 0.063% active; further: nearly all actives have a fitted effect of over 45% in size
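H1299 (p53-null), stable ts p53-A138V + BP100-Luc; 1000 cells/well, Opti-MEM/10% FBS; cpd 4 pt, 1:5; 24 h, 37 deg C, 5% CO2; detection reagent 10 min RT; luminescence.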
Of the large screens only hits and unclear results are named; the others gave an inactive call. Rows were chosen to be rich in hits. Some 7.6% of all compounds tested hit in one or more screens of this group. Unless noted, the call rests on the fitted dose curve; in most records, active means well fitted curve in the direction sought with a large enough effect; inconclusive means small, poorly fitted or top-dose-only effect, or another doubt; inactive means no such curve, though single readings can be large; an effect the other way counts as inactive or inconclusive.

O=C(Oc1cccc2cccnc12)c1ccc(N2C(=O)C3C4CCC(C4)C3C2=O)cc1 (centres undefined)	Gal4-VP16 FLuc 5µM, RORg inh 2.8µM
COc1ccc(NS(=O)(=O)c2ccc3oc(Nc4ccc5c(c4)OCCO5)nc3c2)cc1	ELG1 DNA repair inconclusive, RORg inh inconclusive
O=C(NCC1CCCO1)c1ccc([N+](=O)[O-])o1 (centres undefined)	Giardia kill inconclusive, p53 reactivation inconclusive
Cc1ccc2c(C)c(C(=O)N(Cc3ccc(N(C)C)cc3)C3CCS(=O)(=O)C3)oc2c1 (centres undefined)	ELG1 DNA repair 16.4µM
CCOc1ccc(C(=O)NCCc2ccccc2)cc1	Gal4-VP16 FLuc 8.9µM, ELG1 DNA repair inconclusive, RORg inh 8.9µM, Giardia kill inconclusive
COC(=O)c1ccc(COC(=O)c2[nH]c(C)c(C(C)=O)c2C)o1	Gal4-VP16 FLuc 7.94µM, ELG1 DNA repair inconclusive, RORg inh inconclusive
O=C1Nc2ccccc2Oc2cc(Oc3cccc(Cl)c3)ccc21	none (no result: Gal4-VP16 FLuc, ELG1 DNA repair, RORg inh, Giardia kill, p53 reactivation)
O=C(COc1ccc(F)cc1Cl)NC1CCCCCC1	ELG1 DNA repair inconclusive, BRCA1 expr act inconclusive, p53 reactivation inconclusive (no result: Gal4-VP16 FLuc, RORg inh)
CCCc1cc(N2CCCC2)n2nc(C)c(-c3ccccc3)c2n1	RORg inh inconclusive
CC(C)C(NC(=O)c1ccco1)C(=O)OCC(=O)c1ccccc1 (centres undefined)	none
O=C(NNC(=O)c1csc(-c2cccnc2)n1)c1ccccc1	none
N#CC(C#N)=C1CCCc2sccc21	none (no result: Gal4-VP16 FLuc, ELG1 DNA repair, RORg inh, p53 reactivation)
Oc1ccc(NC(=S)Nc2ccc(F)cc2)cc1	none
COCCn1c(=NC(=O)CSC(C)=O)sc2cc(OC)ccc21	none
Cn1nc([N+](=O)[O-])nc1Oc1ccccc1C(=O)N1CCOCC1	none
COc1ccccc1/C=N/NC(=O)c1cccc(OC(F)(F)C(F)F)c1	none
Cc1ccc(CSc2ncn(-c3ccccc3)n2)cc1	ELG1 DNA repair inconclusive, BRCA1 expr act 11.2µM
CN(C)c1ccc(/C=N\NC(=S)SCN2C(=O)C3CCC(C)(C2=O)C3(C)C)cc1 (centres undefined)	Gal4-VP16 FLuc inconclusive, ELG1 DNA repair inconclusive, RORg inh 0.32µM, p53 reactivation inconclusive
Fc1cccc(NC(=S)NC2CCCCCCC2)c1	Gal4-VP16 FLuc 7.1µM, RORg inh 3.5µM, p53 reactivation inconclusive
O=C(NCCN1CCc2ccccc2C1)C1CC(=O)N(C2CCCC2)C1 (centres undefined)	none
COc1ccc(NC(=O)c2cn(-c3ccccc3)nc2-c2cc3ccccc3o2)cc1	ELG1 DNA repair inconclusive
S=C(NCc1cccs1)Nc1ccccc1Cl	Gal4-VP16 FLuc 14.1µM, RORg inh 12.6µM
Cc1cc(C)cc(NC(=S)N(CCN(C)C)C(C)c2cccnc2)c1 (centres undefined)	RORg inh 11µM
COc1ccc(C)cc1N1C(=N)/C(=C2/Nc3ccccc3S2)C(c2ccccc2)C1=O (centres undefined)	Gal4-VP16 FLuc 8.9µM, ELG1 DNA repair inconclusive, RORg inh 2.5µM
Cc1cccc(-c2nc(=S)c3c(n2Cc2ccco2)CCCC3)c1	Gal4-VP16 FLuc inconclusive, RORg inh 11µM
O=C(Oc1cccc2cccnc12)c1cccc(N2C(=O)C3C4CCC(C4)C3C2=O)c1 (centres undefined)	Gal4-VP16 FLuc inconclusive, ELG1 DNA repair inconclusive, RORg inh 2.5µM
CC(C)(C)c1ccc(C(=O)NC(=S)Nc2sc3c(c2C#N)CCC3)cc1	none
CC(C)=NOc1cc(NC(=O)CCl)cc([N+](=O)[O-])c1	Gal4-VP16 FLuc 7.08µM, ELG1 DNA repair inconclusive, RORg inh 10µM
CC(C)=CCN1CCN(Cc2cn(C(C)C)c3ccccc23)CC1CCO (centres undefined)	none (no result: p53 reactivation)
COc1cccc(-c2cc(C(=O)Nc3cc(OC)c(OC)c(OC)c3)no2)c1	ELG1 DNA repair 23µM
CCC(=O)NC(=S)Nc1cccc(NC(=O)CC)c1	none
COCCCn1c(=NC(=O)c2ccncc2)c(C#N)cc2c(=O)n3cccc(C)c3nc21	RORg inh inconclusive
O=C(N/N=C/c1cccnc1)c1cc(-c2cccs2)nc2ccccc12	ELG1 DNA repair inconclusive
CCOC(=O)C(=Cc1ccc(Br)cc1)C(=O)OCC	Gal4-VP16 FLuc inconclusive, ELG1 DNA repair inconclusive, RORg inh 14µM
CN(Cc1cc(=O)n2ccsc2n1)Cc1nc2ccccc2c(=O)[nH]1	Gal4-VP16 FLuc inconclusive, RORg inh 7.9µM
CC1(C)C(=O)OC(c2cc(Br)ccc2O)C(C)(C)C1=O (centres undefined)	ELG1 DNA repair inconclusive, p53 reactivation inconclusive
CSCC(=O)N1CCCC(CNC(=O)c2ccc(-c3ccccc3)cc2)C1 (centres undefined)	ELG1 DNA repair inconclusive
Nc1nonc1-n1nnc(C(=O)N/N=C/c2cccs2)c1-c1ccc2c(c1)OCO2	Gal4-VP16 FLuc 10µM, RORg inh 7.94µM
C/C=C/c1ccc(OCC(=O)O)c(OC)c1	none
Cc1cccc(C2c3[nH]c4ccccc4c3CCN2C(=O)Cc2nc(-c3ccccc3)n[nH]2)n1 (centres undefined)	ELG1 DNA repair 18.3µM
Cc1ccc2c(c1)C1CN(C)CCC1N2C(=S)NC(=O)c1ccc(Cl)cc1Cl (centres undefined)	Gal4-VP16 FLuc 0.89µM, RORg inh 0.28µM
CNNC(=S)NCCC1=CCCCC1	Gal4-VP16 FLuc inconclusive, RORg inh inconclusive, Giardia kill inconclusive
CCOc1cccc(-c2cc(C(=O)Nc3ccon3)c3ccccc3n2)c1	ELG1 DNA repair 13µM, RORg inh inconclusive
S=C(NCc1ccc(Cl)cc1)Nc1ccccc1	Gal4-VP16 FLuc 3.5µM, RORg inh 2.2µM
COC(=O)c1cccc(NC(=O)c2ccc(S(=O)(=O)N(C)c3ccccc3OC)cc2)c1	none (no result: Gal4-VP16 FLuc, ELG1 DNA repair, RORg inh, Giardia kill, p53 reactivation)
Cc1cc(C)c(NC(=O)c2cc(S(=O)(=O)N3CCOCC3)ccc2F)c(C)c1	none
CN(c1ccccc1C(=O)Nc1ccc(S(=O)(=O)N2CCOCC2)cc1)S(=O)(=O)c1ccccc1	RORg inh inconclusive
Cc1ccc(SCc2cn3cccnc3n2)cc1	ELG1 DNA repair inconclusive, BRCA1 expr act 11µM, p53 reactivation inconclusive
O=C(NCCc1ccc(F)cc1)c1cccs1	ELG1 DNA repair inconclusive, BRCA1 expr act 11.2µM, p53 reactivation inconclusive
Cc1ccsc1/C=N/Nc1nc2ccccc2s1	Gal4-VP16 FLuc 0.89µM, ELG1 DNA repair inconclusive, RORg inh 0.56µM (no result: p53 reactivation)
Cc1ccc(-n2c(C)cc(/C=N/NC(=O)CC3(C)OCCO3)c2C)cc1	Gal4-VP16 FLuc inconclusive, ELG1 DNA repair inconclusive
CN(c1ccccc1)S(=O)(=O)c1ccc(C(=O)Nc2ccncc2)cc1	ELG1 DNA repair inconclusive (no result: Gal4-VP16 FLuc, RORg inh)
O=C(NCCCCCCNC(=O)c1cccs1)c1cccs1	none
COC(=O)c1cc(C(=O)Nc2nnc(CC(C)(C)C)s2)cc([N+](=O)[O-])c1	Gal4-VP16 FLuc 8.9µM, RORg inh 8.9µM
